Screening data from PubChem BioAssay.
Compounds with a hit are over-represented: about 4% of the library has one in this group of screens.
Jurkat NFkB inh – lowers PMA/ionomycin-induced NF-kB signal in Jurkat cells; PMA/ionomycin-induced NF-kB luciferase reporter, luminescence; inhibition, % at 4 µM; hit rate 0.53% among 330,000; AID 435003; in the data active means inhibition above about 50%
Beta apoptosis – blocks beta cell apoptosis; hit rate 0.8% among 300,000; INS-1E cytokine-induced death, ATP luminescence, 48 h; percent of positive-control rescue, neutral wells zero; protection from apoptosis, % (test concentration not listed);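 active means Every replicate reaches about 75%, or at least half do and their mean reaches it too, limit read from the data; inconclusive means At least half of replicates reach the limit but their mean does not; inactive means Under half of replicates reach the limit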;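 further: higher means more ATP so stronger rescue from cytokine killing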
697 NFkB inh – lowers PMA/ionomycin-induced NF-kB signal in 697 B cells; 697 B-cell NF-kB luciferase reporter, 16 h; inhibition, % at 4 µM; hit rate 0.33% among 330,000; in the data active means inhibition above about 35%
Mdm2 MdmX PPI – disrupts the human Mdm2-MdmX interaction; O15151+Q00987; SaOS-2 split-luciferase Mdm2/MdmX complementation, luminescence; inhibition, % at 8 µM; hit rate 3% among 330,000; AID 485346;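 active means inhibition of at least 50% at 8 µM in the primary screen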
Gli-Sufu antag – blocks Gli-Sufu signaling in a luciferase reporter; hit rate 0.74% among 340,000; inhibition, % at 5 µM; Sufu-KO-LIGHT fibroblasts, Gli luciferase reporter luminescence;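 active means inhibition above about 55%, limit read from the data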
Gli antag conf – confirmation of Gli-SUFU pathway antagonists; hit rate 40% among 2,500; AID 602428; inhibition, % at 5 µM; shares compounds with Gli-Sufu antag; Sufu-KO-LIGHT cells, Gli luciferase reporter, luminescence;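 active means mean inhibition at 5 µM reaching about 45%, limit read from the data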
SufuKO cytotox – counter-screen for Gli-SUFU antagonists: cytotoxicity; shares compounds with Gli-Sufu antag; Sufu-KO-LIGHT cells cytotoxicity, ATP luminescence; cytotoxicity, % at 5 µM; hit rate 32% among 2,500; AID 651994;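 active means mean cytotoxicity at 5 µM above about 25%, limit read from the data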;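 further: cells exposed to compound overnight for roughly 16 to 18 hours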
Wnt3a counter – Wnt3a reporter inhibition counter-screen. shares compounds with Gli-Sufu antag. Wnt-LIGHT cells, Wnt3a-driven luciferase reporter, luminescence. inhibition, % at 6.25 µM. hit rate 20% among 2,500. AID 651995;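 active means mean inhibition above about 25%, limit read from the data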
Of the large screens only hits and unclear results are named; the others gave an inactive call (follow-up assays come after a bar, where shown).

Cc1ccc(N(CC(=O)NC2CCCCC2)S(=O)(=O)c2c(C)noc2C)cc1	none | Gli antag conf inactive | SufuKO cytotox inactive | Wnt3a counter inactive
O=C(Nc1cccc(NC(=O)c2ccco2)c1)c1ccccc1	none | Gli antag conf inactive | SufuKO cytotox inactive | Wnt3a counter inactive
CCCc1cc(NC(=O)COC(=O)c2nccnc2N)n(-c2ccccc2)n1	none
C(#Cc1ccccc1)C[N+]1(CC#Cc2ccccc2)CCCC1	Gli-Sufu antag 76.5 | Gli antag conf 74.7 | SufuKO cytotox inactive | Wnt3a counter inactive
Cc1nc2ccc(S(=O)(=O)c3ccc4nc(C)[nH]c4c3)cc2[nH]1	none
O=C(CSc1cccc[n+]1[O-])CSc1cccc[n+]1[O-]	Gli-Sufu antag 56 (no result: Beta apoptosis) | Gli antag conf inactive | SufuKO cytotox inactive | Wnt3a counter inactive
COc1cccc(Cn2c(-c3cccs3)noc2=O)c1	Gli-Sufu antag 99.1 | Gli antag conf inactive | SufuKO cytotox inactive | Wnt3a counter inactive
COC(=O)c1cc2ccccc2c([N+](=O)[O-])c1O	none (no result: Jurkat NFkB inh, Beta apoptosis, 697 NFkB inh, Mdm2 MdmX PPI)
Cc1ccc(Cl)cc1NC(=O)C1CCCN1S(=O)(=O)c1ccc(-c2ccc(=O)[nH]n2)s1 (centres undefined)	none
COC(=O)c1cc(C(=O)OCC(=O)NC(=O)NCc2ccccc2)cc([N+](=O)[O-])c1	none
CC(C)NC(=O)CN1CCC(c2ccccc2)C(O)C1 (centres undefined)	none
Cc1cc(C)cc(NC(=S)NC(=O)Cc2ccccc2)c1	Gli-Sufu antag 60.5 | Gli antag conf inactive | SufuKO cytotox inactive | Wnt3a counter inactive
COc1ccc(CNS(=O)(=O)c2csc(C(N)=O)c2)cc1OC	Gli-Sufu antag 55 | Gli antag conf inactive | SufuKO cytotox inactive | Wnt3a counter inactive
O=C(NCC(=O)N(c1ccccc1)C(C(=O)NC1CCCCC1)c1cccnc1)c1ccco1 (centres undefined)	none
COc1ccc(N2CCN(S(=O)(=O)c3ccc(-c4cnc(C5CC5)o4)cc3)CC2)cc1	none
COc1ccc2[nH]c(=O)c(CN(C(=O)c3cccnc3)c3ccc(C)c(C)c3)cc2c1	none
c1ccc2c(c1)ncn2Cc1nnc2sc(-c3ccc4c(c3)OCO4)nn12	none
CCC1(OC(=O)CN(C)C)C(=O)OCc2c1cc1n(c2=O)Cc2cc3c(N)cccc3nc2-1 (centres undefined)	Gli-Sufu antag 64 (no result: Jurkat NFkB inh, Beta apoptosis, 697 NFkB inh, Mdm2 MdmX PPI) | Gli antag conf 63 | SufuKO cytotox 36 | Wnt3a counter inactive
Cc1ccc(C(=O)NCCc2nnc3ccc(NCc4ccc5c(c4)OCO5)nn23)cc1	none (no result: Beta apoptosis)
O=C(Nc1ccc(C(=O)NC2CCCCC2)cc1)c1cccnc1	Beta apoptosis 99.9, Gli-Sufu antag 55.0 | Gli antag conf inactive | SufuKO cytotox inactive | Wnt3a counter inactive
CN1CCc2nc(NC(=O)c3cccc(OC(F)F)c3)sc2C1	Gli-Sufu antag 68 | Gli antag conf inactive | SufuKO cytotox inactive | Wnt3a counter inactive
COc1ccc(C2CC(c3ccco3)n3ncnc3N2)cc1 (centres undefined)	Gli-Sufu antag 57 | Gli antag conf inactive | SufuKO cytotox inactive | Wnt3a counter inactive
CN(C)c1ccccc1C(=O)N1CCCC(C(=O)c2ccc3ccccc3c2)C1 (centres undefined)	Gli-Sufu antag 61.1 | Gli antag conf inactive | SufuKO cytotox inactive | Wnt3a counter inactive
CCOc1ccccc1N(C)C(=O)c1ccc2c(=O)n3c(nc2c1)CCCCC3	none
CC(CC(=O)N1CCN(c2cccc(Cl)c2)CC1)S(=O)(=O)c1ccc2c(c1)NC(=O)CO2 (centres undefined)	Beta apoptosis 80, Gli-Sufu antag 59 | Gli antag conf 51 | SufuKO cytotox inactive | Wnt3a counter inactive
COc1ccc(-c2cc(-c3ccccc3)n[nH]2)c(O)c1	none (no result: Beta apoptosis)
CCOC1=NN(c2ccc(Cl)cc2)C(=O)/C1=C\N(C)C	none
CCN(CC)C(=O)c1oc2ccc(S(=O)(=O)N3CC(C)CC(C)C3)cc2c1C (centres undefined)	Gli-Sufu antag 63 | Gli antag conf 62 | SufuKO cytotox inactive | Wnt3a counter 44
Cc1ccc(OCCC(=O)N2CCN(c3ccc(O)cc3)CC2)cc1	none | Gli antag conf inactive | SufuKO cytotox inactive | Wnt3a counter inactive
COc1cccc(NC(=O)Cn2c(=O)n(CCC(=O)NC3CCN(Cc4ccccc4)CC3)c(=O)c3ccccc32)c1	none
COCCCNC(=O)/C(C#N)=C/c1cc(C)[nH]c1C	Gli-Sufu antag 57 | Gli antag conf inactive | SufuKO cytotox inactive | Wnt3a counter inactive
Cc1cc(-c2ccc(C)c(S(=O)(=O)NCC3CCN(Cc4ccc(F)cc4)CC3)c2)on1	none
COC(=O)c1nn(-c2ccccc2)c(Cl)c1/C=N/O	none
CCc1nnc(NC(=O)c2nc(Cl)ccc2Cl)s1	none
CCOC(=O)C1=NOC(CN(c2ccccc2)S(=O)(=O)c2ccc(Cl)cc2)C1 (centres undefined)	none
Cc1cc(Br)c(S(=O)(=O)NCc2ccncc2)cc1C	none | Gli antag conf 52.0 | SufuKO cytotox inactive | Wnt3a counter 25.9
Cc1cc(C)cc(NC(=O)C2CCC(CNC(=O)[C@@H]3Cc4ccccc4CN3)CC2)c1 (some centres undefined)	Gli-Sufu antag 56.9 | Gli antag conf inactive | SufuKO cytotox inactive | Wnt3a counter inactive
COc1cc(C(=O)Oc2ccccc2/C=N/NC(=O)c2ccc(Cl)cc2)cc(OC)c1OC	none (no result: Beta apoptosis) | Gli antag conf inactive | SufuKO cytotox inactive | Wnt3a counter inactive
CC(=O)Nc1cc(S(=O)(=O)Nc2ccccc2)c(C)cc1C	none
COc1ccc(NC(=O)CCNS(=O)(=O)c2ccc3[nH]c(=O)oc3c2)cc1Cl	none
O=C(c1cccc(S(=O)(=O)N2CCN(c3ccccc3)CC2)c1)N1CCN(c2ccccc2O)CC1	none
CCN(C(=O)COC(=O)c1ccc([N+](=O)[O-])o1)c1cccc2ccccc12	none
CCOCCCNc1nc2c(C)cccn2c(=O)c1/C=C1\SC(=S)N(CC(C)C)C1=O	none
CCN1/C(=C\C(=S)Nc2ccccc2)Sc2ccccc21	none | Gli antag conf 55 | SufuKO cytotox inactive | Wnt3a counter inactive
COc1ccc(C2CC(c3ccccc3)=NN2S(=O)(=O)c2ccccc2)c(OC)c1 (centres undefined)	none
O=C(c1ccccc1)c1ccc(OCCOCCN2CCN(Cc3ccccc3)CC2)cc1	Gli-Sufu antag 68.0 | Gli antag conf inactive | SufuKO cytotox inactive | Wnt3a counter inactive
CC(C)COc1cccc(C(=O)Nc2ccc(CN3CCOCC3)cc2)c1	none | Gli antag conf inactive | SufuKO cytotox inactive | Wnt3a counter inactive
CCC(C)NC(=O)CCc1c(C)nc2c(c(C)nn2-c2ccccc2)c1C (centres undefined)	none
CCN(CC)CCN(C(=O)c1cc2ccccc2cc1OC)c1nc2ccc(F)cc2s1	none | Gli antag conf inactive | SufuKO cytotox inactive | Wnt3a counter inactive
N=c1ccn(Cc2ccc(Cl)c(Cl)c2)cc1	none
CCCCOC(=O)C1=C(C)NC(=O)NC1c1ccccc1 (centres undefined)	none
